TDP1 cell noCPT = qHTS for Inhibitors of human tyrosyl-DNA phosphodiesterase 1 (TDP1): qHTS in cells in absence of CPT; Potency, µM (top dose mostly 46.2 µM), without a hit: at the top dose activity change, negative = growth inhibition, usual class: inhibitors; hit rate 15% among 420,000; DT40 Tdp1-/- hTDP1 cells, no CPT, ATP luminescence, 48 h; AID 686978, 2013; also: potency is read from the fitted curve at half-maximal effect; % is scaled to controls: 0 for no effect and ±100 for the full control effect; nearly all actives have a fitted effect of over 55% in size
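Seeded 400 DT40-hTDP1 cells/well (vehicle DMSO, no 20 nM CPT); pinned compounds; ≥48 hr at 37 °C; CellTiter-Glo luminescence as viability measure.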
SW480 rerep = DNA re-replication induction in SW480 cells; hit rate 1.8% among 340,000; AID 624297; Potency, µM (top dose mostly 46.1 µM), for the others: at the top dose re-replication activation, hits mostly activators; SW480 DNA re-replication, Hoechst DNA content imaging, 48 h; also: potency is read from the fitted curve at half-maximal effect; % of control where 0% means no effect; nearly all actives have a fitted effect of over 55% in size
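DNA re-replication was detected as more nuclei of elevated Hoechst intensity after 48 hr exposure to compound (23 nL pinned per well of 250 cells).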
Chronic BCR inh = blocks chronic active B-cell receptor signaling | hit rate 0.05% among 340,000 | ABC-DLBCL IkBa-CBG/CBR reporter, luminescence ratio, 4 h | Potency, µM (highest dose often 46.1 µM), without a hit: at the top dose activity change, negative = inhibition, hits mostly inhibitors | AID 493014; active = well fitted inhibition curve with a large enough effect in the signal ratio, with a control signal flat, not every such curve was filed as active; inconclusive = small, poorly fitted or top-dose-only effect, or effect the other way, or a change in a side signal; the % refers to the signal ratio;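 also: potency is read from the fitted curve at half-maximal effect; plate controls were basal doxycycline-induced cells for no effect and cells given 10 µM MG132 for full effect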
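Concentration-response series (up to 46 uM) were applied to TMD8 dual-reporter cells for 4 h at 37C with doxycycline. Green/red ratio, after filter-overlap correction, defined %Activity; red signal alone was normalised to basal cells and zero luminescence.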
MCF10A rereplic = DNA re-replication induction in MCF 10a cells; MCF 10A DNA re-replication, Hoechst nuclear intensity, 48 h; Potency, µM (titrated, usually from 46.1 µM), without a hit: at the highest dose activity, positive = re-replication, actives largely listed as activators; hit rate 2.9% among 350,000; AID 624296; also: potency is read from the fitted curve at half-maximal effect; % of control where 0% means no effect; nearly all actives have a fitted effect of over 50% in size
IL-1B inflam inh = blocks inflammasome-driven IL-1 beta release; AID 743279; THP-1 LPS/ATP IL-1B secretion, AlphaLISA, 16 h; stronger effect = lower value; hit rate 4.7% among 360,000; activity change, % at 57.5 µM; in the data active = activity change below about -50%; inconclusive = mostly about -30% to -49%; also: % is scaled to controls: 0 for no effect and ±100 for the full control effect
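THP-1 cells pretreated 1 hr with compounds (up to 57.5 uM final), then stimulated with LPS (250 ng/mL final) plus ATP (1.25 mM final); secreted IL-1B measured by AlphaLISA after 16 hr, decreased signal indicating inhibition.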
DT40 TDP1 CPT = DT40-hTDP1 cell growth loss with CPT; chicken DT40 Tdp1-/-;hTDP1 cells + 20 nM CPT, ATP luminescence, 48 h; Potency, µM (titrated, usually from 46.2 µM), inactives show top-dose activity change, negative = growth inhibition, hits mostly inhibitors; hit rate 12% among 420,000; AID 686979; also: potency is read from the fitted curve at half-maximal effect; % is scaled to controls: 0 for no effect and ±100 for the full control effect; nearly all actives have a fitted effect of over 55% in size
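Chicken DT40 Tdp1-/- cells stably complemented with human TDP1 were seeded at 400 cells/well in medium containing 20 nM camptothecin, exposed to pin-transferred compounds, and grown at 37 °C for at least 48 hr. Viability was read as ATP luminescence.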
Numbers without * were called inactive; [ ] = another dose, or the depositor's remark. In the library only some 19% were active in any assay of this set; here they are far more common. Unless noted, calls follow the shape of the dose curve; as a rule, active = well fitted curve in the direction sought with a large enough effect; inconclusive = small, poorly fitted or top-dose-only effect, or another doubt; inactive = no such curve, though single readings can be large; an effect the other way counts as inactive or inconclusive.

CCC(C)OC(=O)C[N+](C)(C)CCOC1CC2CCC1(C)C2(C)C (stereo not given) was read as TDP1 cell noCPT 1.46µM*, SW480 rerep -12.9%, Chronic BCR inh inconclusive, MCF10A rereplic inconclusive, IL-1B inflam inh -27.7 and DT40 TDP1 CPT 1.16µM*.
`CCOC(=O)c1c(NC(=O)C(C)OC(=O)c2ccc(NC(=O)CC#N)cc2)sc2c1CCCC2` (stereo not given) gave TDP1 cell noCPT inconclusive, SW480 rerep 10.5%, Chronic BCR inh inconclusive, MCF10A rereplic inconclusive, IL-1B inflam inh -80.3* and DT40 TDP1 CPT 23.1µM*.
For NC(=O)c1ccsc1NC(=O)CN1CCN(S(=O)(=O)c2ccccc2C(F)(F)F)CC1 the results were TDP1 cell noCPT inconclusive, SW480 rerep 7.9%, MCF10A rereplic 17.6%, IL-1B inflam inh 35.0 and DT40 TDP1 CPT inconclusive.
Screening COc1ccc(-c2cc3cc(-c4cc(OC)c(OC)c(OC)c4)ccc3o2)cc1 returned TDP1 cell noCPT -22.5%, SW480 rerep -16.7%, Chronic BCR inh inconclusive, MCF10A rereplic -2.0%, IL-1B inflam inh 7.4 and DT40 TDP1 CPT inconclusive.
CCN1CCN(c2c(S(=O)(=O)c3ccc(C)c(C)c3)cnc3ccc(F)cc23)CC1 was read as TDP1 cell noCPT inconclusive, SW480 rerep inconclusive, Chronic BCR inh -22.1%, MCF10A rereplic 0.5%, IL-1B inflam inh -10.6 and DT40 TDP1 CPT inconclusive.
`O=C1CC(c2ccccc2)=Nc2ccccc2N1Cc1ccccc1` gave TDP1 cell noCPT -28.2%, SW480 rerep 13.9%, Chronic BCR inh 1.8%, MCF10A rereplic 0.0%, IL-1B inflam inh -7.9 and DT40 TDP1 CPT -8.1%.
`c1csc(CCNc2ncnc3sc4c(c23)CCC4)c1` gave TDP1 cell noCPT 8.2µM*, SW480 rerep 14.3%, Chronic BCR inh 16.1%, MCF10A rereplic 5.2%, IL-1B inflam inh 17.5 and DT40 TDP1 CPT 3.66µM*.
`O=C1OCCOC2CCCc3oc(C4=CCCCC4)c1c32` (stereo not given) gave TDP1 cell noCPT -11.4%, IL-1B inflam inh 31.6 and DT40 TDP1 CPT -10.6%.
`COc1ccccc1CNC(=O)c1cccn1-c1nnc(N2CCCCC2)s1` gave TDP1 cell noCPT -29.0% and DT40 TDP1 CPT -29.9%.
For Cc1cc(C)cc(-n2c3ccc(NC(=O)Cc4cccc5ccccc45)cc3c(=O)n2C)c1 the results were TDP1 cell noCPT 3.26µM*, IL-1B inflam inh 0.0 and DT40 TDP1 CPT 5.8µM*.
O=C(Nc1ccc2sccc2c1)c1ccc(Cl)s1 was read as TDP1 cell noCPT -6.0%, SW480 rerep -2.1%, Chronic BCR inh inconclusive, MCF10A rereplic 18.4µM*, IL-1B inflam inh -7.3 and DT40 TDP1 CPT inconclusive.
For Oc1ccc(Nc2nc(NCC3CCCO3)c3ccccc3n2)cc1 (stereo not given) the results were TDP1 cell noCPT 16.4µM*, SW480 rerep 14.4%, Chronic BCR inh inconclusive, MCF10A rereplic inconclusive, IL-1B inflam inh -96.0* and DT40 TDP1 CPT 23.1µM*.
Screening CN(C)c1ccc(C2C=C(c3ccc(Cl)cc3OC(F)F)Nc3ncnn32)cc1 (stereo not given) returned TDP1 cell noCPT 18.4µM*, SW480 rerep 23.1µM*, Chronic BCR inh -3.3%, MCF10A rereplic 4.11µM*, IL-1B inflam inh 14.1 and DT40 TDP1 CPT 9.2µM*.
For CCCN(c1c(C)n(C)n(-c2ccccc2)c1=O)S(=O)(=O)c1ccc(C)cc1 the results were TDP1 cell noCPT inconclusive and DT40 TDP1 CPT -2.8%.
Screening O=C(O)c1ccc(-c2sc(Nc3ccccc3)n[n+]2-c2ccccc2)cc1 returned TDP1 cell noCPT -4.5%, SW480 rerep inconclusive, Chronic BCR inh -1.8%, MCF10A rereplic inconclusive, IL-1B inflam inh 91.7 and DT40 TDP1 CPT -1.0%.
CCOC(=O)C(C)Sc1nc(-c2ccccn2)ncc1OC (stereo not given) was read as TDP1 cell noCPT 5.8µM*, SW480 rerep 0.2%, Chronic BCR inh 7.6%, MCF10A rereplic 20.1%, IL-1B inflam inh 73.4 and DT40 TDP1 CPT 2.91µM*.
For CC1=NOC(=O)/C1=C\c1ccc(-c2ccccc2Br)o1 the results were TDP1 cell noCPT 5.8µM*, SW480 rerep -13.4%, Chronic BCR inh inconclusive, MCF10A rereplic inconclusive, IL-1B inflam inh -96.4* and DT40 TDP1 CPT 6.51µM*.
`Cc1nn(C)cc1CN(C)C(=O)CCc1nnc(CCC2CCCCC2)o1` gave TDP1 cell noCPT -18.3%, SW480 rerep 0.7%, Chronic BCR inh -2.3%, MCF10A rereplic 1.5%, IL-1B inflam inh 4.6 and DT40 TDP1 CPT -9.1%.
`CCCC(=O)N1CCC1(C)C(=O)Nc1ccc2scnc2c1` (stereo not given) gave TDP1 cell noCPT -18.9%, IL-1B inflam inh 18.3 and DT40 TDP1 CPT -5.2%.
CC(=O)N1N=C(c2ccccc2)CC1c1ccccc1 (stereo not given) was read as TDP1 cell noCPT inconclusive, SW480 rerep 15.9%, Chronic BCR inh 6.1%, MCF10A rereplic 11.8%, IL-1B inflam inh 7.2 and DT40 TDP1 CPT -27.7%.
Cc1noc(C)c1NC(=O)Nc1ccc2c(c1)C(=O)N([C@@H](C)CO)C[C@@H](C)[C@@H](CN(C)Cc1ccc3c(c1)OCO3)O2 was read as TDP1 cell noCPT -6.8%, SW480 rerep -16.3%, Chronic BCR inh -1.3%, MCF10A rereplic -2.1%, IL-1B inflam inh 16.2 and DT40 TDP1 CPT -4.8%.
Screening COc1ccc(Nc2nnc(-c3ccc(C)c(S(=O)(=O)NCc4nc5ccccc5[nH]4)c3)c3ccccc23)cc1 returned TDP1 cell noCPT 10.3µM* and DT40 TDP1 CPT 20.6µM*.
CCOc1cc(N2CCOCC2)c(OCC)cc1NC(=O)COC(=O)c1c(C)noc1C was read as TDP1 cell noCPT inconclusive, IL-1B inflam inh 4.4 and DT40 TDP1 CPT inconclusive.
Screening CCOc1ccccc1NC(=O)C1CCCN(c2c(CC)c(C)nc3ncnn23)C1 (stereo not given) returned TDP1 cell noCPT 20.6µM*, SW480 rerep -7.5%, Chronic BCR inh 9.7%, MCF10A rereplic 25.1%, IL-1B inflam inh -16.1 and DT40 TDP1 CPT 20.6µM*.

Screening data as filed in PubChem BioAssay.
